# Reference: article PMC8384837, “Expanding the binding specificity for RNA recognition by a PUF domain”
# How the values were obtained:
# Assay in all cases: yeast three-hybrid, YBZ-1, SC-Leu-His + 0.5 mM 3-AT, 4 days
# Conditions in all cases: tags: N-Gal4 AD-HA kept; label: inside an RPR1-promoter hybrid RNA with tandem MS2 sites; ssRNA
# [1] = target: PUM1 PUF domain R3-RPH (Homo sapiens, UniProt Q14671 828-1176, C935R;R936P;Q939H)
# Method in brief: (§1)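 The interaction score is the log change in variant frequency from input to selection. Scores were computed in log2 with a pseudocount of 1 for absent variants, using Illumina sequencing of PCR-amplified repeat regions. The input came from four days on SC-Leu and the selection from four days on SC-Leu-His + 0.5 mM 3-AT. The cells were strain YBZ-1 (LexA–MS2 coat fusion, HIS3 reporter) co-expressing Pumilio-1 PUF domain libraries and matching RNA elements from a centromeric plasmid.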
# [2] = target: PUM1 PUF domain R3-RVT (Homo sapiens, UniProt Q14671 828-1176, C935R;R936V;Q939T)
# Chain of PUM1 PUF domain R3-RVT (Q14671 828-1176 C935R/R936V/Q939T): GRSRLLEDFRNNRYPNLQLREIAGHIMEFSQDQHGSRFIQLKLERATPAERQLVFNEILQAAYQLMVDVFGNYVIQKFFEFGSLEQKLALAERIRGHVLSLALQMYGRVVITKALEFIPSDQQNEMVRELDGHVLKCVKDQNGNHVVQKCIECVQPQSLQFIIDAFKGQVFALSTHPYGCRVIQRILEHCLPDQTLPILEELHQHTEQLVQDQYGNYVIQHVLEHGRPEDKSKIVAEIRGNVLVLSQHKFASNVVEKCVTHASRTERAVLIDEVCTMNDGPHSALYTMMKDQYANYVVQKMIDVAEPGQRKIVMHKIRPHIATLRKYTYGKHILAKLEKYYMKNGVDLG
# Method in brief: as §1
# [3] = target: PUM1 PUF domain R3-RIR (Homo sapiens, UniProt Q14671 828-1176, C935R;R936I;Q939R)
# Chain of PUM1 PUF domain R3-RIR (Q14671 828-1176 C935R/R936I/Q939R): as the sequence (Q14671 828-1176 C935R/R936V/Q939T) above, with V109I, T112R counted along it
# Method in brief: as §1
# [4] = target: PUM1 PUF domain R4-CNS (Homo sapiens, UniProt Q14671 828-1176, N971C;H972N;Q975S)
# Chain of PUM1 PUF domain R4-CNS (Q14671 828-1176 N971C/H972N/Q975S): as the sequence (Q14671 828-1176 C935R/R936V/Q939T) above, with R108C, V109R, T112Q, N144C, H145N, Q148S counted along it
# Method in brief: as §1
# [5] = target: PUM1 PUF domain R7-RVC (Homo sapiens, UniProt Q14671 828-1176, S1079R;N1080V;E1083C)
# Chain of PUM1 PUF domain R7-RVC (Q14671 828-1176 S1079R/N1080V/E1083C): as the sequence (Q14671 828-1176 C935R/R936V/Q939T) above, with R108C, V109R, T112Q, S252R, N253V, E256C counted along it
# Method in brief: as §1
# [6] = target: PUM1 PUF domain R7-GRL (Homo sapiens, UniProt Q14671 828-1176, S1079G;N1080R;E1083L)
# Chain of PUM1 PUF domain R7-GRL (Q14671 828-1176 S1079G/N1080R/E1083L): as the sequence (Q14671 828-1176 C935R/R936V/Q939T) above, with R108C, V109R, T112Q, S252G, N253R, E256L counted along it
# Method in brief: as §1
# [7] = target: PUM1 PUF domain R7-GRV (Homo sapiens, UniProt Q14671 828-1176, S1079G;N1080R;E1083V)
# Chain of PUM1 PUF domain R7-GRV (Q14671 828-1176 S1079G/N1080R/E1083V): as the sequence (Q14671 828-1176 C935R/R936V/Q939T) above, with R108C, V109R, T112Q, S252G, N253R, E256V counted along it
# Method in brief: as §1
# [8] = target: PUM1 PUF domain R5-RRW (Homo sapiens, UniProt Q14671 828-1176, C1007R;Q1011W)
# Chain of PUM1 PUF domain R5-RRW (Q14671 828-1176 C1007R/Q1011W): as the sequence (Q14671 828-1176 C935R/R936V/Q939T) above, with R108C, V109R, T112Q, C180R, Q184W counted along it
# Method in brief: as §1
# [9] = target: PUM1 PUF domain R4-RMA (Homo sapiens, UniProt Q14671 828-1176, N971R;H972M;Q975A)
# Chain of PUM1 PUF domain R4-RMA (Q14671 828-1176 N971R/H972M/Q975A): as the sequence (Q14671 828-1176 C935R/R936V/Q939T) above, with R108C, V109R, T112Q, N144R, H145M, Q148A counted along it
# Method in brief: as §1
# [10] = target: PUM1 PUF domain R8-KRW (Homo sapiens, UniProt Q14671 828-1176, N1122K;Y1123R;Q1126W)
# Chain of PUM1 PUF domain R8-KRW (Q14671 828-1176 N1122K/Y1123R/Q1126W): as the sequence (Q14671 828-1176 C935R/R936V/Q939T) above, with R108C, V109R, T112Q, N295K, Y296R, Q299W counted along it
# Method in brief: as §1
# [11] = target: PUM1 PUF domain R7-QND (Homo sapiens, UniProt Q14671 828-1176, S1079Q;E1083D)
# Chain of PUM1 PUF domain R7-QND (Q14671 828-1176 S1079Q/E1083D): as the sequence (Q14671 828-1176 C935R/R936V/Q939T) above, with R108C, V109R, T112Q, S252Q, E256D counted along it
# Method in brief: as §1
# [12] = target: PUM1 PUF domain R8-PFV (Homo sapiens, UniProt Q14671 828-1176, N1122P;Y1123F;Q1126V)
# Chain of PUM1 PUF domain R8-PFV (Q14671 828-1176 N1122P/Y1123F/Q1126V): as the sequence (Q14671 828-1176 C935R/R936V/Q939T) above, with R108C, V109R, T112Q, N295P, Y296F, Q299V counted along it
# Method in brief: as §1
# [13] = target: PUM1 PUF domain R8-HWK (Homo sapiens, UniProt Q14671 828-1176, N1122H;Y1123W;Q1126K)
# Chain of PUM1 PUF domain R8-HWK (Q14671 828-1176 N1122H/Y1123W/Q1126K): as the sequence (Q14671 828-1176 C935R/R936V/Q939T) above, with R108C, V109R, T112Q, N295H, Y296W, Q299K counted along it
# Method in brief: as §1
# [14] = target: PUM1 PUF domain R1-TFR (Homo sapiens, UniProt Q14671 828-1176, S863T;R864F;Q867R)
# Chain of PUM1 PUF domain R1-TFR (Q14671 828-1176 S863T/R864F/Q867R): as the sequence (Q14671 828-1176 C935R/R936V/Q939T) above, with S36T, R37F, Q40R, R108C, V109R, T112Q counted along it
# Method in brief: as §1
# [15] = target: PUM1 PUF domain R1-CIR (Homo sapiens, UniProt Q14671 828-1176, S863C;R864I;Q867R)
# Chain of PUM1 PUF domain R1-CIR (Q14671 828-1176 S863C/R864I/Q867R): as the sequence (Q14671 828-1176 C935R/R936V/Q939T) above, with S36C, R37I, Q40R, R108C, V109R, T112Q counted along it
# Method in brief: as §1
# [16] = target: PUM1 PUF domain R1-KRQ (Homo sapiens, UniProt Q14671 828-1176, S863K)
# Chain of PUM1 PUF domain R1-KRQ (Q14671 828-1176 S863K): as the sequence (Q14671 828-1176 C935R/R936V/Q939T) above, with S36K, R108C, V109R, T112Q counted along it
# Method in brief: as §1
# [17] = target: PUM1 PUF domain R2-LYL (Homo sapiens, UniProt Q14671 828-1176, N899L;Q903L)
# Chain of PUM1 PUF domain R2-LYL (Q14671 828-1176 N899L/Q903L): as the sequence (Q14671 828-1176 C935R/R936V/Q939T) above, with N72L, Q76L, R108C, V109R, T112Q counted along it
# Method in brief: as §1
# [18] = target: PUM1 PUF domain R5-KNA (Homo sapiens, UniProt Q14671 828-1176, C1007K;R1008N;Q1011A)
# Chain of PUM1 PUF domain R5-KNA (Q14671 828-1176 C1007K/R1008N/Q1011A): as the sequence (Q14671 828-1176 C935R/R936V/Q939T) above, with R108C, V109R, T112Q, C180K, R181N, Q184A counted along it
# Method in brief: as §1
# [19] = target: PUM1 PUF domain R5-QIR (Homo sapiens, UniProt Q14671 828-1176, C1007Q;R1008I;Q1011R)
# Chain of PUM1 PUF domain R5-QIR (Q14671 828-1176 C1007Q/R1008I/Q1011R): as the sequence (Q14671 828-1176 C935R/R936V/Q939T) above, with R108C, V109R, T112Q, C180Q, R181I, Q184R counted along it
# Method in brief: as §1
# [20] = target: PUM1 PUF domain R5-RTL (Homo sapiens, UniProt Q14671 828-1176, C1007R;R1008T;Q1011L)
# Chain of PUM1 PUF domain R5-RTL (Q14671 828-1176 C1007R/R1008T/Q1011L): as the sequence (Q14671 828-1176 C935R/R936V/Q939T) above, with R108C, V109R, T112Q, C180R, R181T, Q184L counted along it
# Method in brief: as §1
# Chain of PUM1 PUF domain R3-RPH (Q14671 828-1176 C935R/R936P/Q939H): as the sequence (Q14671 828-1176 C935R/R936V/Q939T) above, with V109P, T112H counted along it
sequence,measurement,setting,value
GGCUAGAACUAGUGGAUCCCCCGGCGCCCGGCGGCUCGAGCCCGGGUAAGUGUAAUUAGUCUGCAUGCCGCCGGGCGCCAUGCCUGCAGGUCGACUCUAGAAAACAUG,binding signal,[1],3.26 log2 enrichment (interaction score)
same,binding signal,[2],2.47 log2 enrichment (interaction score)
same,binding signal,[3],4.33 log2 enrichment (interaction score)
GGCUAGAACUAGUGGAUCCCCCGGCGCCCGGCGGCUCGAGCCCGGGUAAGUGUACAUAGUCUGCAUGCCGCCGGGCGCCAUGCCUGCAGGUCGACUCUAGAAAACAUG,binding signal,[4],2.9 log2 enrichment (interaction score)
GGCUAGAACUAGUGGAUCCCCCGGCGCCCGGCGGCUCGAGCCCGGGUAAGUUUAAAUAGUCUGCAUGCCGCCGGGCGCCAUGCCUGCAGGUCGACUCUAGAAAACAUG,binding signal,[5],2.88 log2 enrichment (interaction score)
same,binding signal,[6],2.75 log2 enrichment (interaction score)
same,binding signal,[7],2.62 log2 enrichment (interaction score)
GGCUAGAACUAGUGGAUCCCCCGGCGCCCGGCGGCUCGAGCCCGGGUAAGUGUGAAUAGUCUGCAUGCCGCCGGGCGCCAUGCCUGCAGGUCGACUCUAGAAAACAUG,binding signal,[8],0.3 log2 enrichment (interaction score)
GGCUAGAACUAGUGGAUCCCCCGGCGCCCGGCGGCUCGAGCCCGGGUAAGUGUAAAUAGUCUGCAUGCCGCCGGGCGCCAUGCCUGCAGGUCGACUCUAGAAAACAUG,binding signal,[9],4.05 log2 enrichment (interaction score)
same,binding signal,[4],0.73 log2 enrichment (interaction score)
same,binding signal,[10],1.73 log2 enrichment (interaction score)
same,binding signal,[8],0.79 log2 enrichment (interaction score)
same,binding signal,[11],3.96 log2 enrichment (interaction score)
same,binding signal,[12],1.89 log2 enrichment (interaction score)
same,binding signal,[13],2.36 log2 enrichment (interaction score)
GGCUAGAACUAGUGGAUCCCCCGGCGCCCGGCGGCUCGAGCCCGGGUAAGUGUAAAUCGUCUGCAUGCCGCCGGGCGCCAUGCCUGCAGGUCGACUCUAGAAAACAUG,binding signal,[14],6.07 log2 enrichment (interaction score)
same,binding signal,[15],4.43 log2 enrichment (interaction score)
same,binding signal,[16],5.97 log2 enrichment (interaction score)
GGCUAGAACUAGUGGAUCCCCCGGCGCCCGGCGGCUCGAGCCCGGGUAAGUGUAUAUAGUCUGCAUGCCGCCGGGCGCCAUGCCUGCAGGUCGACUCUAGAAAACAUG,binding signal,[4],3.64 log2 enrichment (interaction score)
GGCUAGAACUAGUGGAUCCCCCGGCGCCCGGCGGCUCGAGCCCGGGUAAGUGUAAAUUGUCUGCAUGCCGCCGGGCGCCAUGCCUGCAGGUCGACUCUAGAAAACAUG,binding signal,[15],0.87 log2 enrichment (interaction score)
GGCUAGAACUAGUGGAUCCCCCGGCGCCCGGCGGCUCGAGCCCGGGUAAGGGUAAAUAGUCUGCAUGCCGCCGGGCGCCAUGCCUGCAGGUCGACUCUAGAAAACAUG,binding signal,[13],2.46 log2 enrichment (interaction score)
GGCUAGAACUAGUGGAUCCCCCGGCGCCCGGCGGCUCGAGCCCGGGUAAGUGUAAAAAGUCUGCAUGCCGCCGGGCGCCAUGCCUGCAGGUCGACUCUAGAAAACAUG,binding signal,[17],3.33 log2 enrichment (interaction score)
GGCUAGAACUAGUGGAUCCCCCGGCGCCCGGCGGCUCGAGCCCGGGUAAGUGUAAGUAGUCUGCAUGCCGCCGGGCGCCAUGCCUGCAGGUCGACUCUAGAAAACAUG,binding signal,[3],5.02 log2 enrichment (interaction score)
GGCUAGAACUAGUGGAUCCCCCGGCGCCCGGCGGCUCGAGCCCGGGUAAGCGUAAAUAGUCUGCAUGCCGCCGGGCGCCAUGCCUGCAGGUCGACUCUAGAAAACAUG,binding signal,[10],3.21 log2 enrichment (interaction score)
same,binding signal,[12],2.24 log2 enrichment (interaction score)
same,binding signal,[13],2.42 log2 enrichment (interaction score)
GGCUAGAACUAGUGGAUCCCCCGGCGCCCGGCGGCUCGAGCCCGGGUAAGUGUCAAUAGUCUGCAUGCCGCCGGGCGCCAUGCCUGCAGGUCGACUCUAGAAAACAUG,binding signal,[18],2.79 log2 enrichment (interaction score)
same,binding signal,[8],3.43 log2 enrichment (interaction score)
same,binding signal,[19],3.55 log2 enrichment (interaction score)
same,binding signal,[20],2.38 log2 enrichment (interaction score)
GGCUAGAACUAGUGGAUCCCCCGGCGCCCGGCGGCUCGAGCCCGGGUAAGUGUUAAUAGUCUGCAUGCCGCCGGGCGCCAUGCCUGCAGGUCGACUCUAGAAAACAUG,binding signal,[8],3.67 log2 enrichment (interaction score)
same,binding signal,[19],1.95 log2 enrichment (interaction score)
